Data from publication PMC7862700, “An all-to-all approach to the identification of sequence-specific readers for epigenetic DNA modifications on cytosine”.

The sequences below were run against T1, GABPA (Homo sapiens, UniProt Q06546 1-454) (assay: DAPPL (digital affinity profiling via proximity ligation, sequencing); 10 mM Tris-HCl pH 7.5, 50 mM NaCl, 1 mM DTT, 4% glycerol, room temperature, 30 min; GST-TFs on glutathione beads, 16-mer random dsDNA library, 0.1% formaldehyde crosslink after washing; high values mean tight binding). Conditions: protein: recombinant; tags: N-terminal GST; dsDNA, one strand shown.
T1 sequence: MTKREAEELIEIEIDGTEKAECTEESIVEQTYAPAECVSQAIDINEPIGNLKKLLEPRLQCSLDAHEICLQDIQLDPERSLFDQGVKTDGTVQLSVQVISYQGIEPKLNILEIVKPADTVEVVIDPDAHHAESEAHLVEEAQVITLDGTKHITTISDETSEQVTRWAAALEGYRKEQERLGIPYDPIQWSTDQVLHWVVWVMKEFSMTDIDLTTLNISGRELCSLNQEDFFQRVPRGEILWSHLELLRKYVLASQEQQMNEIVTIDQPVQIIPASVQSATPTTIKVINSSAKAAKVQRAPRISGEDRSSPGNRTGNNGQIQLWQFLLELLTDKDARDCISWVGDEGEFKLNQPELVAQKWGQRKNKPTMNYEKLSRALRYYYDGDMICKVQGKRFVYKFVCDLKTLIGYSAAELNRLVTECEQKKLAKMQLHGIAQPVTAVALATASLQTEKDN
How it was run: (§1)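 Yeast served to express human transcription factors as GST fusions, which were then captured on glutathione beads and labelled with DNA barcodes. Pooled with a tag-only sample, they were incubated with 200 nmole of a 16-mer random double-stranded DNA library for 30 min at room temperature in Tris/NaCl/DTT/glycerol buffer, washed, crosslinked with 0.1% formaldehyde, ligated by proximity, amplified by PCR and sequenced. Dividing each hexamer's read frequency for a factor by its frequency for the tag-only sample gives the binding signal.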

Sequence	binding signal
CCTCAT	1.34 fold enrichment (6-mer frequency, TF over GST control)
TTTGGT	1.42 fold enrichment (6-mer frequency, TF over GST control)
ACCCCG	1.29 fold enrichment (6-mer frequency, TF over GST control)
TTTGGC	1.25 fold enrichment (6-mer frequency, TF over GST control)
CGTATG	1.08 fold enrichment (6-mer frequency, TF over GST control)
AACAAG	1.15 fold enrichment (6-mer frequency, TF over GST control)
ACACCT	1.04 fold enrichment (6-mer frequency, TF over GST control)
CGTACC	1.18 fold enrichment (6-mer frequency, TF over GST control)
CCATCT	1.32 fold enrichment (6-mer frequency, TF over GST control)
GACCTC	1.35 fold enrichment (6-mer frequency, TF over GST control)
CCATAC	1.16 fold enrichment (6-mer frequency, TF over GST control)
CCTCAA	1.46 fold enrichment (6-mer frequency, TF over GST control)
TGATCC	1.44 fold enrichment (6-mer frequency, TF over GST control)
AAAGAT	1.21 fold enrichment (6-mer frequency, TF over GST control)
GCCAAT	1.05 fold enrichment (6-mer frequency, TF over GST control)
CGTCTT	1.33 fold enrichment (6-mer frequency, TF over GST control)
CGCTAC	1.25 fold enrichment (6-mer frequency, TF over GST control)
CAGGAT	1.13 fold enrichment (6-mer frequency, TF over GST control)
ATTGCC	1.28 fold enrichment (6-mer frequency, TF over GST control)
GGCTAG	1.1 fold enrichment (6-mer frequency, TF over GST control)

Each sequence was assayed against T2, ERG (Homo sapiens, UniProt P11308 1-479) in the same assay as above. Conditions: protein: recombinant; tags: N-terminal GST; dsDNA, one strand shown.
T2 sequence: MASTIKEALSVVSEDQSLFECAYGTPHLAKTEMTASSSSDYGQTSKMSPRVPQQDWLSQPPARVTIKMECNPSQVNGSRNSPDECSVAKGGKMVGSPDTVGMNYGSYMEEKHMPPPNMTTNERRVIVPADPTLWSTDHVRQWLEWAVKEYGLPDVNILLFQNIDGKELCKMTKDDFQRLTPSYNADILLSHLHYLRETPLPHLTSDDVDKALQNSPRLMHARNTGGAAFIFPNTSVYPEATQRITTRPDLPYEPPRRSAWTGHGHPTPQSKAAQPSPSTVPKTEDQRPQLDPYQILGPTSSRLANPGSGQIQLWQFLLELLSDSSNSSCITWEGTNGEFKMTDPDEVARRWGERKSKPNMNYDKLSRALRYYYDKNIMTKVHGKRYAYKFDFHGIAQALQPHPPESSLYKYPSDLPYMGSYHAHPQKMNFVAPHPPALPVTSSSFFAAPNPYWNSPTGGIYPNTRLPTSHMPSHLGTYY
How it was run: as §1

Sequence	binding signal
CCTCAC	1.22 fold enrichment (6-mer frequency, TF over GST control)
CGTCAC	1.31 fold enrichment (6-mer frequency, TF over GST control)
CATGCT	1.23 fold enrichment (6-mer frequency, TF over GST control)
CTTACT	1.27 fold enrichment (6-mer frequency, TF over GST control)
CGGCAT	1.11 fold enrichment (6-mer frequency, TF over GST control)
TGCATT	1.24 fold enrichment (6-mer frequency, TF over GST control)
TCGCAA	1.16 fold enrichment (6-mer frequency, TF over GST control)
TCGTAC	1.06 fold enrichment (6-mer frequency, TF over GST control)
TTTACG	1.26 fold enrichment (6-mer frequency, TF over GST control)
GAAGCA	1.34 fold enrichment (6-mer frequency, TF over GST control)
TTTCAA	1.25 fold enrichment (6-mer frequency, TF over GST control)
ACCCGC	1.21 fold enrichment (6-mer frequency, TF over GST control)
GGAACT	1.89 fold enrichment (6-mer frequency, TF over GST control)
AGGAAG	1.63 fold enrichment (6-mer frequency, TF over GST control)
TTATTC	1.34 fold enrichment (6-mer frequency, TF over GST control)
AACCAC	1.15 fold enrichment (6-mer frequency, TF over GST control)
CTAAAC	1.23 fold enrichment (6-mer frequency, TF over GST control)
GTTCAC	1.21 fold enrichment (6-mer frequency, TF over GST control)
GATGCC	1.41 fold enrichment (6-mer frequency, TF over GST control)
CACACG	1.07 fold enrichment (6-mer frequency, TF over GST control)

Sequence	binding signal
CCTCAT	1.34 fold enrichment (6-mer frequency, TF over GST control)
TTTGGT	1.31 fold enrichment (6-mer frequency, TF over GST control)
ACCCCG	1.24 fold enrichment (6-mer frequency, TF over GST control)
TTTGGC	1.12 fold enrichment (6-mer frequency, TF over GST control)
CGTATG	1.03 fold enrichment (6-mer frequency, TF over GST control)
AACAAG	1.14 fold enrichment (6-mer frequency, TF over GST control)
ACACCT	1.12 fold enrichment (6-mer frequency, TF over GST control)
CGTACC	1.12 fold enrichment (6-mer frequency, TF over GST control)
CCATCT	1.26 fold enrichment (6-mer frequency, TF over GST control)
GACCTC	1.38 fold enrichment (6-mer frequency, TF over GST control)
CCATAC	1.08 fold enrichment (6-mer frequency, TF over GST control)
CCTCAA	1.26 fold enrichment (6-mer frequency, TF over GST control)
TGATCC	1.29 fold enrichment (6-mer frequency, TF over GST control)
AAAGAT	1.21 fold enrichment (6-mer frequency, TF over GST control)
GCCAAT	1 fold enrichment (6-mer frequency, TF over GST control)
CGTCTT	1.37 fold enrichment (6-mer frequency, TF over GST control)
CGCTAC	1.24 fold enrichment (6-mer frequency, TF over GST control)
CAGGAT	1.2 fold enrichment (6-mer frequency, TF over GST control)
ATTGCC	1.14 fold enrichment (6-mer frequency, TF over GST control)
GGCTAG	1.1 fold enrichment (6-mer frequency, TF over GST control)

What follows are sequences tested against ELF1 (Homo sapiens, UniProt P32519 1-619) in the same assay as above. Conditions: protein: recombinant; tags: N-terminal GST; dsDNA, one strand shown.
Chain of ELF1 (P32519 whole entry): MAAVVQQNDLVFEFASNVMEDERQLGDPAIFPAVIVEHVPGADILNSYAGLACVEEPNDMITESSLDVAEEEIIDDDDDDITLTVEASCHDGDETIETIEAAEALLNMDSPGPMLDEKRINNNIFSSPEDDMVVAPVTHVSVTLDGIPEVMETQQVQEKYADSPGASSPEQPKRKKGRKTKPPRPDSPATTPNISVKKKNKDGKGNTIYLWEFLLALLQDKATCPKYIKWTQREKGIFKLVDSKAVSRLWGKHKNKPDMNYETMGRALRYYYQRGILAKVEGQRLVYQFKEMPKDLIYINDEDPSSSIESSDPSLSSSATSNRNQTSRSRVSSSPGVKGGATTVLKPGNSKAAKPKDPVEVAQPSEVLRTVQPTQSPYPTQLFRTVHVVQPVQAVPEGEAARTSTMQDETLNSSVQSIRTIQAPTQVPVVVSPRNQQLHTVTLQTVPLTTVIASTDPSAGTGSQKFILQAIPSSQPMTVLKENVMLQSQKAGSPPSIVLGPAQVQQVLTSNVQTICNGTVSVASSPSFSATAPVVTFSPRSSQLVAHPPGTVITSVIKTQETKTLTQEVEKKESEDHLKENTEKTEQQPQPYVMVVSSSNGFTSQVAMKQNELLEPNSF
How it was run: as §1

Sequence	binding signal
CCTCAC	1.22 fold enrichment (6-mer frequency, TF over GST control)
CGTCAC	1.24 fold enrichment (6-mer frequency, TF over GST control)
CATGCT	1.23 fold enrichment (6-mer frequency, TF over GST control)
CTTACT	1.29 fold enrichment (6-mer frequency, TF over GST control)
CGGCAT	1.08 fold enrichment (6-mer frequency, TF over GST control)
TGCATT	1.33 fold enrichment (6-mer frequency, TF over GST control)
TCGCAA	1.19 fold enrichment (6-mer frequency, TF over GST control)
TCGTAC	1.14 fold enrichment (6-mer frequency, TF over GST control)
TTTACG	1.26 fold enrichment (6-mer frequency, TF over GST control)
GAAGCA	1.25 fold enrichment (6-mer frequency, TF over GST control)
TTTCAA	1.3 fold enrichment (6-mer frequency, TF over GST control)
ACCCGC	1.33 fold enrichment (6-mer frequency, TF over GST control)
GGAACT	1.72 fold enrichment (6-mer frequency, TF over GST control)
AGGAAG	1.23 fold enrichment (6-mer frequency, TF over GST control)
TTATTC	1.3 fold enrichment (6-mer frequency, TF over GST control)
AACCAC	1.25 fold enrichment (6-mer frequency, TF over GST control)
CTAAAC	1.24 fold enrichment (6-mer frequency, TF over GST control)
GTTCAC	1.16 fold enrichment (6-mer frequency, TF over GST control)
GATGCC	1.32 fold enrichment (6-mer frequency, TF over GST control)
CACACG	1.21 fold enrichment (6-mer frequency, TF over GST control)

Sequence	binding signal
CCTCAT	1.35 fold enrichment (6-mer frequency, TF over GST control)
TTTGGT	1.32 fold enrichment (6-mer frequency, TF over GST control)
ACCCCG	1.31 fold enrichment (6-mer frequency, TF over GST control)
TTTGGC	1.27 fold enrichment (6-mer frequency, TF over GST control)
CGTATG	1.1 fold enrichment (6-mer frequency, TF over GST control)
AACAAG	1.13 fold enrichment (6-mer frequency, TF over GST control)
ACACCT	1.07 fold enrichment (6-mer frequency, TF over GST control)
CGTACC	1.15 fold enrichment (6-mer frequency, TF over GST control)
CCATCT	1.38 fold enrichment (6-mer frequency, TF over GST control)
GACCTC	1.39 fold enrichment (6-mer frequency, TF over GST control)
CCATAC	1.18 fold enrichment (6-mer frequency, TF over GST control)
CCTCAA	1.32 fold enrichment (6-mer frequency, TF over GST control)
TGATCC	1.26 fold enrichment (6-mer frequency, TF over GST control)
AAAGAT	1.26 fold enrichment (6-mer frequency, TF over GST control)
GCCAAT	1.04 fold enrichment (6-mer frequency, TF over GST control)
CGTCTT	1.35 fold enrichment (6-mer frequency, TF over GST control)
CGCTAC	1.2 fold enrichment (6-mer frequency, TF over GST control)
CAGGAT	1.14 fold enrichment (6-mer frequency, TF over GST control)
ATTGCC	1.21 fold enrichment (6-mer frequency, TF over GST control)
GGCTAG	1.09 fold enrichment (6-mer frequency, TF over GST control)
